# This excerpt belongs to a sample that is enriched for hits.
# ST2 IL33 inh: IL1RL1 inhibition | AlphaLISA ST2-Fc/biotin-IL-33 interaction, 1 h | inhibition, % for hits at 17 µM | 78,000 tested, 2.3% active | AID 1259354; in the data active = inhibition above about 30%
# Target sequence (Q01638 whole entry, looked up): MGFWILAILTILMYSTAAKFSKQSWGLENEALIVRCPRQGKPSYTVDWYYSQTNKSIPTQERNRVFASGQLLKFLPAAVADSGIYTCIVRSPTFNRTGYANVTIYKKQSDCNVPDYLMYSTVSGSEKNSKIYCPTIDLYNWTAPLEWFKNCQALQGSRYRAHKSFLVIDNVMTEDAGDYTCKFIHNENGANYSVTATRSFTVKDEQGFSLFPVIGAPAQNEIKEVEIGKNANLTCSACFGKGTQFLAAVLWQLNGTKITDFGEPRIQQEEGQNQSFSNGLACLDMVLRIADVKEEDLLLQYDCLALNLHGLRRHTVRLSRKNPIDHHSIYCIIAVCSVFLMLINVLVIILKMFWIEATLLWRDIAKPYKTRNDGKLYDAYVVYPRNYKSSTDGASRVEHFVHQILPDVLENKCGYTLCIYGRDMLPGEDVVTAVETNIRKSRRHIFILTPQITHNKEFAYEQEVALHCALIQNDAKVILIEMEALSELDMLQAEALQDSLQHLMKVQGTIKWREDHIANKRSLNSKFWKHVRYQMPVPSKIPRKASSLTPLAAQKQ
# Starred values were filed as active, the others as inactive; i = inactive.
SMILES,ST2 IL33 inh
CCN(CC)CCNC(=O)c1ccc(N=Cc2cc(Cl)cc(Cl)c2O)cc1,i
O=C(O)c1cccc(NC(=O)c2ccc(-c3ccccc3)cc2)c1,i
Cc1noc(C)c1-c1ccc(Cl)c(Cl)c1,49.0%*
COc1ccccc1-c1nc(C(N)=O)c2c(n1)n(-c1ccc(F)cc1)c(=O)n2C,i
CC1CC(C)CN(S(=O)(=O)c2ccc(C(=O)Nc3nnc(-c4ccc(F)cc4)o3)cc2)C1 (stereo not drawn),i
CCOC1=NC2Nc3ccc(Cl)cc3N(C)C2C1c1ccc([N+](=O)[O-])cc1 (stereo not drawn),36.0%*
CC(=O)Oc1ccc2c(=O)c(Oc3ccccc3)c(C)oc2c1OC(C)=O,i
CCN(Cc1nc(COC)no1)C(=O)c1ccc2cc[nH]c2c1,i
COc1ccc(NC(=O)Cc2ccccc2[N+](=O)[O-])cc1OC,i
Cc1cc(CNC(=O)c2ccc(Cn3cnnn3)cc2)c2[nH]c(C)c(C)c2c1,i
Cc1ccc(C2=N/C(=C\c3ccc([N+](=O)[O-])cc3)C(=O)O2)cc1[N+](=O)[O-],i
CC(=O)c1ccc(NC(=O)O[C@@H]2CO[C@H]3[C@@H]2OC[C@@H]3NC(=S)Nc2ccccc2)cc1,41.0%*
O=C(Nc1nc(-c2ccccc2)cs1)c1ccccc1,i
COc1ccc(CN[C@H]2C[C@H]3C(=O)NC[C@@H](CCC(=O)N4CCN(c5ccccc5)CC4)N3C2)cc1,57.0%*
COCc1nc(NC(C)CCc2ccco2)c2cnn(C)c2n1 (stereo not drawn),i
CC1=C(C(=O)OC2CCCCC2)C(c2ccc(Cl)c(Cl)c2)CC(=O)N1 (stereo not drawn),i
CCC(=O)NC(N)=Nc1nc(C)c2cc(C)ccc2n1,i
CCCCN(CC)Cc1c(C)[nH]c2ccccc2c1=O,i
O=C1C(=O)N(Cc2ccc(F)cc2)c2ccccc21,i
COc1cc(CN(C)CC2CCN(Cc3ccc(C)o3)CC2)ccc1F,i
COCCN(Cc1cnn(C)c1)C(=O)c1cncc(C)c1,i
COC(=O)c1cc(Nc2ncnc3c2cnn3-c2ccc(C)cc2C)cc(C(=O)OC)c1,i
CCOc1ccc(OCC)c(NC(C)=O)c1,i
COc1ccccc1-c1cc2n(C)c(C)c(CCC(=O)Nc3cccc(F)c3)c(=O)n2n1,i
COc1ccc(NC(=O)c2c(I)cnn2C)cc1,i
SMILES,ST2 IL33 inh
CCOc1ccccc1NS(=O)(=O)c1cc([N+](=O)[O-])ccc1C,i
COc1cc(/C=C2/SC(=Nc3ccccc3Cl)NC2=O)cc(OC)c1,i
Cc1ccc(S(=O)(=O)N=C2C=C(Nc3cccc(C(=O)O)c3)C(=O)c3ccccc32)cc1,53.0%*
CCC(C)NC(=O)Cn1cnc2sc(C)c(S(=O)(=O)N3CC(C)CC(C)C3)c2c1=O (stereo not drawn),i
O=C1/C(=C/C=C/c2ccco2)CC/C1=C\C=C\c1ccco1,96.0%*
O=C(NCc1ccc2c(c1)OCO2)C1CCC(=O)N(CCN2CCOCC2)C1 (stereo not drawn),i
CCNc1ccc(Br)cc1-c1nc2ccccc2n(CC)c1=O,77.0%*
CCNC(=O)c1cc2c(=O)n3cccc(C)c3nc2n(C(C)CC)c1=N (stereo not drawn),i
Clc1cccc(CN2CCOCC2)c1Cl,i
O=C1C(=C(O)c2ccccc2)NS(=O)(=O)c2ccccc21,i
Cc1cccc(C(=O)Nc2ccc(C#N)cc2)c1,i
N#C/C(=C/c1ccccc1Cl)c1nc(-c2ccccc2)cs1,65.0%*
Cc1ccnc(NC(=O)C2CC(=O)N(c3ccc(F)cc3)C2)c1 (stereo not drawn),i
Cc1cccc(C2=N/C(=C\c3ccco3)C(=O)O2)c1,47.0%*
Nc1cccc(C(=O)Nc2ccccc2Cl)c1,i
O=C(Nn1cnnc1)c1ccc(C(=O)Nn2cnnc2)cc1,i
Cc1ccc2c(c1)c1c3n2CCN(C(=O)c2ccccc2)C3CCC1 (stereo not drawn),30.0%*
Cc1ccc(-c2noc(CCC(=O)N(C)Cc3ccccc3)n2)cc1,i
COc1ccc(C(=O)Nc2sc3c(c2-c2nc4ccccc4s2)CCN(C)C3)c(OC)c1,i
Cc1cccnc1CN1CCN(S(=O)(=O)NCc2ccccc2)CC1,i
COc1ccc(NC2CCCN(C3CCN(c4ccccc4C)CC3)C2)cc1OC (stereo not drawn),34.0%*
COc1cccc2c1OCCCN(C(=O)c1ccc(C#CC(C)(C)O)o1)C2,i
COc1ccc(-c2cc(NCc3cccnc3)nc3[nH]ccc23)cn1,i
COc1cc(C)c(CN(C)C2CCN(C)CC2)cc1C,i
CCOC(=O)c1sc(=NC(=O)c2ccc(OCC)cc2)n(C)c1C,i
SMILES,ST2 IL33 inh
O=C1N=C(SCC(=O)N2CCCCC2)NC(=O)C1Cc1ccccc1 (stereo not drawn),i
COc1ccc(S(=O)(=O)Nc2ccccc2Br)cc1OC,i
COCCCNC(=O)c1cc2c(=O)n3cccc(C)c3nc2n1C,i
Cc1c(C(=O)O)sc2ncnc(N3CCN(c4ccccc4F)CC3)c12,i
CCCCn1ncc(C)c1NC(=O)Cc1ccc2c(c1)OCO2,i
COc1ccc2c(=O)c(Oc3ccccc3)c(C(F)(F)F)oc2c1OC,i
C=CCOc1ccc(/C=C2\C(=O)N(c3ccc(Cl)c(C(=O)O)c3)N=C2C)cc1OC,i
Clc1ccccc1CN1CCc2c([nH]c3ccccc23)C1,i
COc1ccc(CN2CCC(n3nccc3NC(=O)c3ccccc3C)CC2)cc1,i
Cc1cccc(N2CCN(S(=O)(=O)c3cccc4cccnc34)CC2C)c1 (stereo not drawn),i
CCCCc1c(C(=O)O)cc(C)cc1C(=O)O,i
O=c1cc[nH]c2ccc([N+](=O)[O-])cc12,i
O=C(Nc1cccc(Cl)c1)c1cccc(N2C(=O)C=CC2=O)c1,i
CCN(Cc1ccccc1)S(=O)(=O)c1cc(Br)cc2c1N(C(C)=O)C(C)C2 (stereo not drawn),i
Cc1csc(=Nc2ccccc2)n1CC(=O)c1ccccc1,36.0%*
Cc1c(Cl)c(C)c([N+](=O)[O-])c(O)c1C=Nc1cccc(C(=O)O)c1,i
Cc1ccccc1OCc1nc(C#N)c(N2CCCCC2)o1,68.0%*
CN(C)c1ccc(-c2nc3cc(NC(=O)Cc4ccccc4)ccc3o2)cc1,i
O=C(Nc1cccc(F)c1)C1c2ccccc2Oc2ccccc21,i
O=[N+]([O-])c1cccc2c(Br)[nH]nc12,i
COc1ccc2cc3cc(C(=O)NCCN(C)Cc4ccccc4)oc3nc2c1,i
CN(C)CCCNC(=O)NC1(C(F)(F)F)Oc2ccc(Cl)cc2O1 (stereo not drawn),i
Cc1ccc(-n2c(C)nc3c(cnn3-c3ccc(F)cc3)c2=O)cc1,i
CCOc1ccc(N(C(C)C(=O)Nc2ccc(C)c(Cl)c2)S(C)(=O)=O)cc1 (stereo not drawn),i
CNC(=O)c1cccnc1N1CCC(N2CCCC(C(=O)N3CCCC3)C2)CC1 (stereo not drawn),33.0%*
CCSc1nc(CC(=O)NCc2sc(C)nc2CC)cs1,31.0%*
Cc1nc2ccccc2c(=O)n1CC(=O)NCc1ccccc1,i
CC(C)N1CCn2nc(C(=O)NCC3COCCO3)cc2C1 (stereo not drawn),i

# Assay outcomes from PubChem BioAssay.
